# Source: PubChem BioAssay (Broad Institute)
# dFosB act: enhances mouse delta FosB homodimer DNA binding | AID 493131 | P13346 | activation, % at 25 µM | 0.99% of 340,000 active | purified delta FosB, TAMRA-CDK5 oligo fluorescence polarization; percent of positive-control signal above neutral wells;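 active means mean activation above about 17%, with every replicate also reaching it, limit read from the data, passing the limit was not always enough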
# Target sequence (P13346 whole entry, looked up): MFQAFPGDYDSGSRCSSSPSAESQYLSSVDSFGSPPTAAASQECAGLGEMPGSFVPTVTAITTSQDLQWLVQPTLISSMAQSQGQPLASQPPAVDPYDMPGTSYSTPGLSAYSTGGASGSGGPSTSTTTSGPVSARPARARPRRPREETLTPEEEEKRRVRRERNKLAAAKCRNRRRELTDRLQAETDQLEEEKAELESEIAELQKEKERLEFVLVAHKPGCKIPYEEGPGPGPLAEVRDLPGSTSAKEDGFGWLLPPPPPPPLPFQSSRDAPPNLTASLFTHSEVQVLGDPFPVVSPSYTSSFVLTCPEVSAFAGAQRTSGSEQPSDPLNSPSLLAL
# CDK5 inh: inhibitors of human CDK5/p35 kinase. Q00535+Q15078. Recombinant CDK5/p35, ADP-Glo luminescence, 60 min. inhibition, % at 10 µM. 0.01% of 330,000 active;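 active means highest replicate inhibition of at least 50% and at least 75% of replicates reaching 50%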
# SIRT5 block: blocks human SIRT5 desuccinylation of peptide. inhibition, % at 15 µM. 1.1% of 330,000 active. Q9NXA8. Purified SirT5, succinyl-peptide AMC, trypsin-coupled fluorescence; in the data active means inhibition above about 15%
# PvdQ acylase: P. aeruginosa PvdQ acylase inhibition; purified PvdQ acylase, fluorescence plate reader; inhibition, % at 10 µM; 0.063% of 340,000 active; AID 488965; in the data active means inhibition above about 30%, passing the limit was not always enough
# FGF22 binding-1: binders of recombinant human FGF22 by thermal shift; AID 651658; 1.5% of 340,000 active; activity (Tm shift, normalised), % at 9.99 µM; Q9HCT0; SYPRO orange fluorescence; percent of sucrose octasulfate shift, DMSO zero;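 active means mean Tm shift, scaled 0 neutral to 100 positive control, at about 1.3% or above, every replicate too, limit read from the data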
# Target sequence (Q9HCT0 whole entry, looked up): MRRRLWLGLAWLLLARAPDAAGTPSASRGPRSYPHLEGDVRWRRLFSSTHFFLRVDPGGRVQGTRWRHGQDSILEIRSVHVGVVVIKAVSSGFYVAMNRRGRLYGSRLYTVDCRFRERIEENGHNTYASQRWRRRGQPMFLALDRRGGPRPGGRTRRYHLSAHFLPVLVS
# PglD inh: inhibitors of Campylobacter jejuni PglD acetyltransferase; purified PglD enzyme, DTNB colorimetric CoA detection; inhibition, % at 12.5 µM; 0.098% of 360,000 active; AID 602405; in the data active means inhibition above about 16%, passing the limit was not always enough
# FGF22 binding-2: binders of human FGF22 by thermal shift; shares compounds with FGF22 binding-1; recombinant FGF22 thermal shift, SYPRO orange fluorescence; thermal shift activity, °C (ΔTm) at 38 µM; 2% of 1,000 active;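 active means fitted rise in melting shift crosses a set limit at or below the top valid dose tested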
# FGF22 TSA: FGF22 (human) binding by thermal shift; shares compounds with FGF22 binding-1; Thermal shift assay, SYPRO orange, melting temperature shift; Tm shift (activity), % at 38 µM; 50 tested, under 10 active;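 active means compounds whose fitted dose curve of melting temperature shift rises past a set threshold within the tested doses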
# SYPRO no-protein: shows thermal shift signal without protein, FGF22 counter-screen | 2% of 1,000 active | AID 743019 | shares compounds with FGF22 binding-1 | AC50, µM (titrated, usually from 38 µM) | compound-only SYPRO orange thermal shift counter-screen, no protein;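 active means rising signal whose fitted curve reaches the 0.54 level within the top valid dose, showing a melting point, actives reach about 13 µM in these data; inactive means the rest, including activity in the opposite direction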; further: value is where the raw curve crosses a fixed level and not half-maximal
# Numbers stand for hits; – = inactive; ? = inconclusive; · = no result shown; ! = a repeat was not active. Rows were chosen to be rich in hits. Some 2.8% of all compounds tested hit in one or more screens of this group.
SMILES,dFosB act,CDK5 inh,SIRT5 block,PvdQ acylase,FGF22 binding-1,PglD inh,FGF22 binding-2,SYPRO no-protein,others
O=C(N/N=C/c1ccncc1)c1cccc(N/N=C/c2ccncc2)c1,–,–,–,–,1.5,·,–,–,
CC(C)NC(=O)N(C)C[C@H]1Oc2c(NS(=O)(=O)c3cn(C)cn3)cccc2C(=O)N([C@@H](C)CO)C[C@H]1C,·,·,–,·,–,–,·,·,
CCN(CC)CCOC(=O)c1ccc(N/C=C(/C#N)c2nc(-c3ccc(OC)cc3)cs2)cc1,?,–,–,–,–,·,·,·,
CC(=O)C1=C(O)C(=O)N(c2ccc(S(=O)(=O)Nc3nccs3)cc2)C1c1ccc(F)cc1 (configuration not stated),–,–,–,–,1.7,–,–,–,
COc1ccc(N=NC2C(=O)N(c3ccccc3)N=C2C)cc1 (configuration not stated),–,–,–,–,1.6,·,–,–,
Cc1nc2c(C)cccc2cc1C(=O)N/N=C/c1ccc(O)cc1,–,–,–,–,2.2,·,–,–,
Cc1cccc(NC(=O)c2ccc(S(=O)(=O)NCc3cccnc3)cc2)c1C,–,–,–,–,–,–,·,·,
Cc1ccc2nc(-c3ccc(NC(=O)COCC(=O)O)cc3)sc2c1,–,–,–,–,23.4,–,–,–,
COCC(=O)Nc1ccc2c(c1)OC[C@@H](C)N(C)C[C@H](C)[C@@H](OC)CN(C)C2=O,·,·,–,·,30.7,–,–,–,
CN(Cc1cccc(F)c1)C(=O)c1ccc(NS(=O)(=O)c2ccc3[nH]c(=O)[nH]c3c2)cc1,–,–,–,–,–,·,·,·,
C[C@@H]1CN([C@@H](C)CO)C(=O)c2cc(NS(=O)(=O)c3cn(C)cn3)ccc2O[C@@H]1CN(C)CC1CC1,·,·,–,·,1.4,–,–,–,
O=Cc1cc(OCc2ccccc2)ccc1[B-](F)(F)F,–,–,–,–,1.5,–,–,–,
Cc1ccccc1-c1cnc2c(c1)C(=O)N([C@@H](C)CO)C[C@@H](C)[C@H](CN(C)C(=O)c1ccccc1)O2,·,·,·,·,–,–,·,·,
COc1ccc(C(=O)N2CCCCC2)cc1S(=O)(=O)Nc1cccc(C(=O)O)c1,–,–,–,–,1.7,–,–,11.4µM,
Cc1nc2ccc(NC(=O)c3ccc(C)c(S(=O)(=O)N4CCOCC4)c3)cc2s1,–,–,–,–,1.6,–,–,–,
COCC(=O)N1CCC2(CC1)CN(C(=O)Nc1ccccc1F)[C@H](CO)c1c2c2ccc(OC)cc2n1C,·,·,–,·,–,·,·,·,
COCCNC(=O)c1cccc2c(-c3cnn(C)c3)coc12,·,·,–,·,2.4,–,–,–,
Cc1ccc(-n2c(O)c(C=NC3CCS(=O)(=O)C3)c3ccccc3c2=O)cc1C (configuration not stated),–,–,–,–,1.7,–,–,–,
CCCNC(=O)Nc1ccc2c(c1)C(=O)N(C)C[C@H](OC)[C@@H](C)CN(C(=O)c1ccccc1F)[C@H](C)CO2,·,·,–,·,1.7,–,–,–,
CCCC(=O)Nc1ccc2c(c1)C(=O)N(C)C[C@@H](OC)[C@H](C)CN(C(C)=O)[C@@H](C)CO2,·,·,–,·,–,–,·,·,
CCC(=O)N1[C@@H](CO)[C@H](c2ccccc2)[C@@H]1CN(C)C(=O)CN1CCOCC1,·,·,–,·,–,–,·,·,
N#C/C(=C\c1ccc(N2CCOCC2)c([N+](=O)[O-])c1)c1nc2ccccc2[nH]1,–,–,·,–,1.7,·,–,–,
COc1ccc2c3c([nH]c2c1)[C@H](CO)N(C(C)=O)CC31CN(C(=O)c2ccc3c(c2)OCO3)C1,·,·,–,·,26,·,–,–,
COc1cccc(-c2ccc([C@@H]3[C@H](CO)N4C(=O)CN(C(=O)CN5CCOCC5)C[C@@H]34)cc2)c1,·,·,–,·,·,·,·,·,
CO[C@H]1CN(C)C(=O)c2ccc(NS(=O)(=O)c3ccc(Cl)cc3)cc2OC[C@@H](C)N(C(=O)NC(C)C)C[C@H]1C,·,·,–,·,36.4,–,–,–,
SMILES,dFosB act,CDK5 inh,SIRT5 block,PvdQ acylase,FGF22 binding-1,PglD inh,FGF22 binding-2,SYPRO no-protein,others
CCCN1C[C@H](C)[C@H](OC)CN(C)C(=O)c2cc(NC(=O)c3cnccn3)ccc2OC[C@@H]1C,·,·,–,·,1.4,–,–,–,
CO[C@@H]1CN(C)C(=O)c2cc(NC(=O)Nc3cccc(F)c3)ccc2OC[C@@H](C)N(C(=O)Nc2cccc(F)c2)C[C@H]1C,·,·,–,·,–,–,·,·,
O=S(=O)(Nc1nnc(C(F)(F)F)s1)c1ccc(Cl)cc1,–,–,–,–,2.6,–,·,–,FGF22 TSA=–
O=C(N/N=C/c1ccc(O)cc1)c1cccc(N/N=C/c2ccc(O)cc2)c1,–,–,–,–,1.7,–,–,–,
Cc1cccc(Cn2ncc(Cl)c(Cl)c2=O)c1,–,–,–,–,39,–,–,–,
COc1ccc(NC(=O)COC(=O)Cc2c[nH]c3ccccc23)cc1Cl,–,–,–,–,1.7,–,–,–,
COCC#Cc1ccc2c(c1)O[C@@H](CN(C)Cc1ccccc1F)[C@H](C)CN([C@H](C)CO)S2(=O)=O,·,·,–,·,–,–,·,·,
COc1ccccc1CNC(=O)C[C@H]1CC[C@@H]2[C@H](COC[C@H](O)CN2C(=O)Nc2ccccc2)O1,·,·,–,·,–,–,·,·,
O=C(CNc1ccccc1OC(F)F)N1CCc2ccccc21,–,–,–,–,1.4,·,–,–,
Cc1ccc(S(=O)(=O)Nc2ccc3c(c2)C(=O)N([C@@H](C)CO)C[C@@H](C)[C@H](CN(C)CC2CC2)OCCCC[C@H](C)O3)cc1,·,·,–,·,–,–,·,·,
C[C@@H]1CN([C@@H](C)CO)C(=O)c2cc(C#Cc3cccnc3)cnc2O[C@@H]1CN(C)C,·,·,–,·,–,–,·,·,
C[C@@H]1CN([C@H](C)CO)S(=O)(=O)c2ccc(C#CCN(C)C)cc2O[C@@H]1CN(C)Cc1ccccc1F,·,·,–,·,4.7!,–,–,–,
Oc1ccc(-c2csc(Nc3ccccn3)n2)c(O)c1,–,–,–,–,2.8,–,–,11µM,
O=C(Nc1ccc(F)cc1)N1CC(=O)N2[C@H](C1)[C@H](c1ccc(C#Cc3ccc(F)cc3)cc1)[C@@H]2CO,·,·,–,·,·,·,·,·,
O=C(Nc1nnc(C(F)(F)F)s1)c1ccc(Br)s1,–,–,–,–,2.0,·,–,–,
O=C(CSCC(=O)Nc1nc(-c2ccc3c(c2)OCO3)cs1)Nc1nccs1,–,–,–,–,–,–,·,·,
CC(=O)c1ccc(NC(=O)Nc2cccnc2)cc1,–,–,–,–,1.4,–,–,–,FGF22 TSA=–
COc1ccc(-c2ccc([C@H]3[C@H](CO)N4CCCCN(C(=O)c5ccc6c(c5)OCO6)C[C@@H]34)cc2)cc1,·,·,–,·,1.4,–,–,–,
CN1CCN(c2nc(-c3ccccc3O)nc3ccccc23)CC1,–,–,–,–,–,·,·,·,
